HCMV antiviral = inhibitors of human cytomegalovirus | HFF cells, HCMV-luciferase reporter, 72 h; hits give low values | activity change, negative = inhibition, % at 57.5 µM | actives 4.5% (n = 410,000) | AID 1259415; in the data active = activity change below about -60%; inconclusive = no clear call, values can overlap the other calls; inactive = above about -39%; note: % is set by controls: 0 for no effect and ±100 for the full control effect
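Compounds were evaluated in HFFs infected with an HCMV luciferase reporter virus (MOI 1 PFU/cell). Luciferase in lysates collected 72 h post infection served as the replication measure.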
Pf growth 96h = inhibits malaria parasite growth, 96 h; AID 504834; actives 6.9% (n = 320,000); Potency, µM (highest dose often 28.7 µM), inactives show at the top dose activity change, negative = inhibition, usual class: inhibitors; P. falciparum luciferase reporter growth, 96 h; note: potency is the fitted concentration of half-maximal effect; % is set by controls: 0 for no effect and ±100 for the full control effect
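Erythrocytes infected with luciferase-expressing P. falciparum were dispensed at 2% hematocrit and 0.05% parasitemia (final), then incubated with compounds 96 hours at 37 C in 5% CO2. Luminescence after detection reagent addition reported growth.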
Shiga toxin inh = blocks Shiga toxin action in Vero cells; Vero cells, Shiga toxin protein synthesis inhibition reporter; inhibition, % at 38.7 µM; actives 9.2% (n = 290,000); AID 2315; in the data active = inhibition mostly above about 28%, no sharp cut-off; inactive = mostly below about 43%; note: 0% is about no effect
CHX counter = counter-screen hit for Shiga toxin inhibitors, cycloheximide | max response, % | cell reporter, cycloheximide protein synthesis inhibition counterscreen | actives 12% (n = 300,000); in the data active = max response mostly above about 13%, no sharp cut-off; inactive = mostly below about 14%; note: read at 38.3 µM for the half of the compounds with a filed dose; 0% is about no effect
Pf growth 48h = P. falciparum growth inhibition at 48 hours (one generation); P. falciparum luciferase growth in erythrocytes, 48 h; Potency, µM (titrated, usually from 28.7 µM), for inactives: at the highest dose activity change, negative = inhibition, actives largely listed as inhibitors; actives 5.9% (n = 310,000); AID 504832; note: potency is the fitted concentration of half-maximal effect; % is set by controls: 0 for no effect and ±100 for the full control effect
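Erythrocytes infected with P. falciparum carrying an integrated firefly luciferase reporter (2% hematocrit, 0.1% parasitemia final) were exposed to compounds in RPMI 1640 with 0.5% Albumax at 37 C, 5% CO2. Growth inhibition was scored as reduced luminescence.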
* marks the source's active call; other numbers are inactive results; u = inconclusive; x = no result given; [ ] = remark or other dose. The list is not random: actives were taken first. Their share in the collection is about 20%. Unless noted, calls come from the whole dose curve; as a rule, active = well fitted inhibition curve with a large enough effect; inconclusive = small, poorly fitted or top-dose-only effect, or another doubt; inactive = no such curve, though single readings can be large or run the other way.

SMILES | HCMV antiviral | Pf growth 96h | Shiga toxin inh | CHX counter | Pf growth 48h
O=C(c1cc(COc2ccc(F)cc2Cl)on1)N(CCO)Cc1cccs1 | -4 | 18% | 49 | 20* | 19%
Cc1ccc2c(c1)c(N=NC(N)=O)c(O)n2C | 71 | 0% | 15 | 1 | 17%
COc1ccc(C2CC(=O)c3cnc4c(-c5ccccc5)c(C)nn4c3C2)cc1OC (centres undefined) | -35 | x | x | x | x
O=[N+]([O-])c1cccc(/C=N/Nc2nc(N3CCOCC3)nc(N3CCOCC3)n2)c1 | -93* | 70% | -4 | -4 | -24%
CC(=O)Nc1nn(C)c2nc3cc(C)ccc3cc12 | 125 | 40% | -3 | -8 | 7%
CC1(C)CC(=O)C(C=Nc2ccc3[nH]ncc3c2)=C(O)C1 | -30 | 10µM* | 33* | 37* | 5%
CC1CCCCC1NC(=O)NC(=O)CCl (centres undefined) | 6 | u | -1 | 0 | 8.3µM*
COc1ccc(CCNS(=O)(=O)CCNC(=O)c2ccc3c(c2)OCO3)cc1OC | -17 | u | x | x | 36%
COc1ccc2nc(N3C(=O)/C(=C/c4ccccc4)NC3=S)sc2c1 | -20 | 0.83µM* | 16 | 3 | u
O=c1c2ccccc2nc(SCCN2CCCCC2)n1CCc1ccccc1 | 2 | 19% | 28 | -5 | 16%
CCCCNc1nc2cccnc2s1 | 20 | 41% | 62* | 22* | 56%
O=C(Nc1ccccc1C(F)(F)F)c1cc(S(=O)(=O)N2CCOCC2)ccc1F | -13 | 0.93µM* | 14 | -2 | 10%
CCOC(=O)c1c(C)oc2c1c(C(c1cccnc1)N1CCCCC1)c(O)c1ccccc12 (centres undefined) | 186 | x | 95* | 57* | u
Cc1ccc(C(=O)N/C(=C\C=C\c2ccccc2)C(=O)NCc2ccco2)cc1 | -31 | u | 28 | 11 | -13%
COc1cccc(NC(=O)CSc2nc3ccccc3cc2Cc2ccccc2)c1 | -18 | 7.4µM* | -4 | 8 | 3.3µM*
CC/C(=N/NC(=O)c1ccccc1O)c1c(C)[nH]n(-c2ccccc2)c1=O | 4 | x | x | x | x
O=C(CCCc1nc2ccccc2s1)Nc1nccs1 | 154 | u | 24 | 12 | -26%
CCCCN(CCCC)S(=O)(=O)c1ccc(NC(=O)c2cccs2)cc1 | u | 0.41µM* | -8 | -5 | x
O=C(N/N=C/c1ccccc1Cl)c1ccc(F)cc1 | 42 | 65% | 72* | 56* | 198%
CC(=O)Nc1ccc(S(=O)(=O)/N=C2\C(=O)c3ccccc3C([O-])=C2n2cc[n+](-c3ccccn3)c2)cc1 | u | 4.7µM* | 31 | 9 | 1.5µM*
CCN(CCCNC(=O)c1cc2c(=O)n(C)c3ccccc3c2s1)Cc1ccccc1 | 7 | x | x | x | x
COc1ccc(CNC(=O)CCSCc2cccc(Cl)c2)cc1 | -26 | 77% | -9 | -3 | 1%
COc1ccc(NC(=O)c2cc(-c3cccc(OC)c3)on2)cc1 | 40 | 171% | 13 | 9 | 14%
COc1ccc(C(c2nnnn2C2CCCC2)N2CCC(C(N)=O)CC2)c(OC)c1 (centres undefined) | -11 | u | -15 | 2 | u
COc1ccccc1NC(=O)[C@@H]1CCCN1S(=O)(=O)c1ccc(Cl)cc1 | 0 | x | x | x | x
SMILES | HCMV antiviral | Pf growth 96h | Shiga toxin inh | CHX counter | Pf growth 48h
N=C1C(c2nc3ccccc3c(=O)[nH]2)=C(O)CN1CCc1ccccc1 | x | 6% | 10 | 6 | x
CCCCNC(=O)COC(=O)c1ccc(SC)cc1OC | -1 | 20% | 16 | 13 | 24%
CC(Oc1ccc2c(=O)c(-c3ccc(Cl)cc3)c(C(F)(F)F)oc2c1)C(=O)O (centres undefined) | 0 | 29% | -2 | -5 | 10µM*
COC(=O)c1c(NC(=O)c2ccccc2)sc(C(=O)c2ccccc2)c1C | -16 | 9.3µM* | -13 | 2 | u
Cc1ccc2nc(N/C(=N/S(=O)(=O)c3ccc(F)cc3)c3ccccc3)sc2c1 | 9 | 109% | 132* | 48* | 118%
CC(C)CC(C(=O)NCc1ccc(F)cc1)N1Cc2ccccc2C1=O (centres undefined) | -16 | x | x | x | x
COc1cc(C(=S)N2CCCCC2)ccc1O | 22 | 9% | -9 | -8 | x
COc1ccccc1CNC(=O)C(=O)NCCC1CCCCN1S(=O)(=O)c1ccccc1 (centres undefined) | -20 | u | x | x | u
Cc1ccc(C)c(Nc2nc3ccccc3[nH]2)c1 | 1 | x | x | x | x
Cc1occc1C(=O)NCCCCc1ccccc1 | -26 | u | 55* | 23* | x
CCN(CC)S(=O)(=O)c1cc(NC(=O)C(C)N2CCc3ccccc32)ccc1C (centres undefined) | u | 10µM* | 9 | 20 | u
COc1ccc(-c2nc(SCC(=O)Nc3ccc4c(c3)OCO4)c(-c3ccc(OC)cc3)[nH]2)cc1 | -90* | x | x | x | x
CC1CN(C(=O)COC(=O)Cc2c(F)cccc2Cl)CC(C)O1 (centres undefined) | -4 | -7% | x | x | -13%
C[C@@H]1CN([C@H](C)CO)C(=O)CCCn2nncc2CO[C@H]1CN(C)S(=O)(=O)c1cccc(F)c1 | -16 | x | x | x | x
NC(=O)C1(N2CCCCC2)CCN(C(=O)Nc2ccc(C(F)(F)F)cc2)CC1 | 35 | x | x | x | x
CC(C)Oc1ccccc1/C=N/NC(=O)c1ccccc1Cl | -32 | 7% | 15 | 12* | 8%
O=C(CCCc1nc(-c2ccc(Cl)cc2)no1)Nc1cccnc1 | -72* | 6% | -7 | -2 | 8%
Cc1ccc(CC(=O)Nc2c(C(=O)N3CCN(c4ccccc4)CC3)oc3ccccc23)cc1 | -7 | x | x | x | x
Clc1ccccc1-c1nc(N/N=C/c2cccnc2)c2ccccc2n1 | -21 | -63% | -17 | -5 | u
CC(C)(C)c1csc(NC(=O)CSc2nc3ccccc3c(=O)[nH]2)n1 | -107* | 62% | -20 | -4 | -28%
CCOCCCNC(=O)C(=O)Nc1c2c(nn1-c1ccc(OC)cc1)CSC2 | 18 | x | x | x | x
COc1ccc(Cl)cc1NC(=O)c1[nH]nc(OC)c1[N+](=O)[O-] | 41 | -10% | 11 | -3 | -10%
COc1ccc(CSc2ncnc3sccc23)cc1F | -36 | 5% | 55* | 12 | 2%
CC(C)N=C(N)/N=C(\N)Nc1ccc(Cl)cc1 | x | 0.36µM* | x | x | 2.9µM*
O=C(NCc1ccccn1)c1ccc(OC2CCN(Cc3ccc(F)cc3F)CC2)cc1 | u | -3% | 1 | 19 | 12µM*
COc1ccc(C)cc1NC(=O)Cn1c(=O)oc2ccccc21 | 31 | 8% | 29 | 1 | 0%[0.00184 µM]

Screening data from PubChem BioAssay.
